# From PubChem
# This is a sample that favours compounds with a hit; in the whole collection about 12% have one here.
# ROMK primary: human ROMK K+ channel modulation, primary screen; Tet-inducible ROMK, thallium flux fluorescence; actives lie on both sides; B-score at 10 µM; 2% of 130,000 active; P48048; AID 1918;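 active = signal ratio slope over the read window, or its plate-corrected B-score, at least 3 SD from the plate mean, either direction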;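 note: B-score of the F/F0 ratio slope over 7 to 12 s after thallium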
# Cl transport mod: modulators of human KCC2 chloride dependent transport | Q9H2X9 | KCC2 cells, thallium flux FluoZin-2 fluorescence | B-score of Tl+ flux slope (higher = more flux/activation; lower = inhibition) at 10 µM | 2.2% of 190,000 active | AID 1456;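 active = thallium flux slope and its plate-corrected score both differing from the plate sample mean at a set confidence after two filtering rounds, in either direction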;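 note: slope of fluorescence scaled to starting intensity during 10 to 20 s after thallium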
# Target sequence (Q9H2X9 whole entry, looked up): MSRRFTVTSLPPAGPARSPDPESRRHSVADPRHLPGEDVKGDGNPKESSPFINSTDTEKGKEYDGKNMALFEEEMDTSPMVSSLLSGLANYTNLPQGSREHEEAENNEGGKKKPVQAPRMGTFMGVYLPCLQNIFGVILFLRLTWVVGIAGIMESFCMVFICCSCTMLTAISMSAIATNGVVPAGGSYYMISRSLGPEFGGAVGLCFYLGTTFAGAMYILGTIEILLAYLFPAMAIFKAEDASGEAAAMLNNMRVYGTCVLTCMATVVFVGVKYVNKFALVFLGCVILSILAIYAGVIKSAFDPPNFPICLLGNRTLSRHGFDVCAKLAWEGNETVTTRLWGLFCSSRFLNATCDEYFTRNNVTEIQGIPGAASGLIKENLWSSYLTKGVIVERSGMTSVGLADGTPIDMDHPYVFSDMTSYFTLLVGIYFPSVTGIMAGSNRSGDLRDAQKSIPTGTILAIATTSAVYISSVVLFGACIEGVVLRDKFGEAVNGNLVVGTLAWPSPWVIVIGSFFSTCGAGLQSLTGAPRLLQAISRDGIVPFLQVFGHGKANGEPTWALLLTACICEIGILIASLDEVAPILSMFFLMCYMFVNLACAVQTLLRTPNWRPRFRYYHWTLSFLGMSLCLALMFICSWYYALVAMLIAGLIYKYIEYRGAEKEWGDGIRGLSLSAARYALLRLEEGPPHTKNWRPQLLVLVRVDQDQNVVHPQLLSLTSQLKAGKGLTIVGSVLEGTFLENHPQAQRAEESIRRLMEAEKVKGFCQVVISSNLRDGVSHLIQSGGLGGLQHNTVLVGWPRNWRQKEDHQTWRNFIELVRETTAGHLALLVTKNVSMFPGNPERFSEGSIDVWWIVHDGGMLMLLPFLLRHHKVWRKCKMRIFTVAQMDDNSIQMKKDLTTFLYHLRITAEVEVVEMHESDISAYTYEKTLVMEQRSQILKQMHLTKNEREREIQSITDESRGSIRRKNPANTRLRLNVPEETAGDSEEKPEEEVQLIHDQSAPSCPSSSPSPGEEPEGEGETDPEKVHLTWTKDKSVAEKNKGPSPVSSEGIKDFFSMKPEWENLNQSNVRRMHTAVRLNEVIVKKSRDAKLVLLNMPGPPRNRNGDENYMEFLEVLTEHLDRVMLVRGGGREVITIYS
# Ins promoter up: MIN6 insulin promoter up-regulation. MIN6 insulin promoter-GFP reporter, high-content imaging; active compounds read high. z-score at 5 µM. 0.3% of 190,000 active. AID 1625;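 active = z-score above 3 at 5 µM with at least 500 cells counted in the well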
# WT yeast gro inh: growth inhibition of WT yeast, mitochondrial fusion screen. 2.1% of 190,000 active. mitochondrial fusion phenotypic screen, WT strain. inhibition, % at 10 µM; in the data active = inhibition above about 58%; tested in S. cerevisiae
# INS promoter inh: TRM-6 insulin promoter activity inhibition; TRM-6 cells (human fetal islet line), insulin promoter-eGFP reporter, imaging; reporter expression induced with tamoxifen; inhibition, % at 2 µM; 0.9% of 130,000 active;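 active = inhibition above the mean plus 3 SD, with well images judged a real hit on visual review, cut at about 60% in these data, passing the limit was not always enough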
# L major viab: inhibitors of Leishmania major promastigote growth; Leishmania major promastigotes, resazurin fluorescence viability; inhibition, % at 10 µM; 9% of 200,000 active; in the data active = inhibition above about 50%;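 note: promastigotes grown with compound for 44 hours at 28 °C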
# Numbers without * were called inactive; ? = inconclusive; / = no result given.
SMILES,ROMK primary,Cl transport mod,Ins promoter up,WT yeast gro inh,INS promoter inh,L major viab
Cc1cc(=O)n2[nH]c(-c3ccccc3)cc2n1,0.19,1.2,0.53,12,49,0
CCc1cc2c(SCC(=O)O)ncnc2s1,/,/,-0.21,8,53,-7
CC1=C(C(=O)OCc2ccccc2)C(c2cccnc2)n2ncnc2N1 (stereo not drawn),-0.66,/,-0.04,-11,38,3
O=C(/C=C/c1ccccc1)NNC(=O)c1cccnc1,0.017,0.78,-0.54,11,42,-10
CC1C2CC(C(CN(C)C)/C2=N/O)C1(C)C (stereo not drawn),/,0.31,1,3,-36,-1
CCSc1nc2ccccc2n1C(=O)c1ccc(S(=O)(=O)N2CCCCCC2)cc1,/,-1.1,1.7,8,/,3
CO/N=C\c1cc(C(=O)c2ccc(Cl)cc2Cl)cn1C,-1,0.2,0.94,60*,/,7
O=C(Nc1ccc(N2CCCCC2)c(Cl)c1)c1ccc(N2CCOCC2)c([N+](=O)[O-])c1,/,/,1.4,1,17,93*
Cc1cc(C)cc(Nc2cnn(C34CC5CC(CC(CC(=O)O)(C5)C3)C4)c(=O)c2Cl)c1,0.14,-0.19,0.28,22,29,-1
Cc1cc(NC(=O)c2ccccc2-c2ccccc2)ccc1Br,0.32,-1,0.12,72*,8,80*
CCOC(=O)NC(C)N1C(=O)C2C3C=CC(C3)C2C1=O (stereo not drawn),-0.24,-0.0028,-0.72,-8,/,1
O=C(NCCCCc1ccccc1)c1cccc([N+](=O)[O-])c1,-0.62,-2.8,-0.62,1,36,21
CCSc1nc2sc3c(c2c(=O)[nH]1)CCCC3,1.2,0.45,-0.22,-12,0,-1
CC1=CN2C(=N)/C(=C/c3cn(CCCOc4ccccc4C)c4ccccc34)C(=O)N=C2S1,-0.72,-1.2,0.6,0,-100,46
COc1cc2c(cc1OC)C(c1cc3cc4c(cc3[nH]c1=O)OCO4)N(C(=O)C(C)C)CC2 (stereo not drawn),0.12,-0.22,/,-16,-139,-8
N#C/C(=C\c1ccco1)c1nc2ccccc2s1,0.52,0.82,-0.21,14,/,-6
CC(=O)C(Cc1ccccc1)NC(=O)CN1CCN(Cc2ccccc2)CC1 (stereo not drawn),-0.096,-0.18,0.3,11,/,65*
Cc1ccccc1OCC(O)CN(Cc1ccccc1O)C1CCCCC1 (stereo not drawn),-1.4,0.055,-1.1,22,/,91*
COc1ccc(OC)c(NC(=O)CSC2=NCCS2)c1,/,-0.33,-0.43,-9,-22,0
O=C(CSCc1cnn(-c2ccccc2)c1-n1cccc1)N1CCN(Cc2ccccc2)CC1,-1.8,-1.7,-0.13,63*,-49,97*
COc1ccc2c(c1)c1nnc(SCC(=O)N3C(C)CCCC3C)nc1n2C (stereo not drawn),0.91,0.2,-0.58,18,/,78*
C/C(=N\NC(=O)C1(C)CC1(Br)Br)c1cccc(NC(=O)C(C)(C)C)c1 (stereo not drawn),-0.84,-0.21,0.06,-12,17,60*
CN(c1ccc(O)cc1)c1nc(-c2cccs2)cs1,-0.11,-2.8,0.12,67*,33,42
CCCCn1nnc(NC(=O)c2ccc(-c3ccccc3[N+](=O)[O-])o2)n1,0.56,-1.6,-2,2,-2,17
CCC(C(=O)Nc1cc(C(=O)O)ccc1C)c1ccccc1 (stereo not drawn),0.077,0.3,-0.12,-1,53,-3
SMILES,ROMK primary,Cl transport mod,Ins promoter up,WT yeast gro inh,INS promoter inh,L major viab
CCC(=O)N1CCc2cc(Br)cc(S(=O)(=O)NCCN3CCOCC3)c21,/,/,/,3,/,/
Cn1c(CNc2nc(-c3ccccc3)cs2)nnc1SCC(=O)OC1CCCCC1,-2.2,-2.9,/,7,/,-3
O=C(CN1C(=O)c2ccccc2S1(=O)=O)Nc1ccc(S(=O)(=O)N2CCCCCC2)cc1,/,/,0.41,17,-15,-4
CC(C)(C)NC(=O)NC(=O)CN1CCN(c2ncc(C(F)(F)F)cc2Cl)CC1,-0.34,-1.2,0.23,13,68*,9
CCCOc1ccc(C(=O)NCC(c2ccco2)N(C)C)cc1OC (stereo not drawn),-0.28,0.96,-0.18,-21,/,-4
Cc1cccc(NC(=S)NC(C)CCc2ccccc2)c1 (stereo not drawn),/,-3,-0.48,74*,/,78*
CC1CCN(CC(O)COc2ccc(F)cc2)CC1 (stereo not drawn),/,/,0.99,11,/,30
CCOC(=O)CN(C(=O)CSc1nnc(C)n1-c1ccccc1)c1cccc([N+](=O)[O-])c1,-0.72,/,-0.01,-14,14,3
Cc1nc([N+](=O)[O-])c(C(=O)OCc2ccccc2C#N)n1C,-0.0004,/,0.56,-8,-20,5
CCNC(=S)NNC(=O)c1cc(-c2ccc(OC)cc2)nc2ccccc12,-0.059,1.2,-0.85,68*,42,2
CCOC(=O)N1CCN(S(=O)(=O)c2ccc(C)c(C)c2)CC1,-0.024,/,/,81*,24,0
COc1ccc(CC(C)N2CCN(Cc3ccccc3)CC2)c(OC)c1 (stereo not drawn),/,0.1,-0.68,6,10,95*
O=C(NCCc1ccc2c(c1)OCCO2)c1ccccc1F,-1.2,/,0.4,12,0,-7
COc1ccc(OCCN2CCN(C3CC(=O)N(CCC(C)C)C3=O)CC2)cc1 (stereo not drawn),-0.58,/,-2.4,-4,/,92*
CCOC(=O)C(C)Sc1nc2c(c(=O)[nH]c(=O)n2C)n1C/C=C(/C)Cl (stereo not drawn),/,-0.9,-0.25,10,-8,-3
CCOc1cc(S(=O)(=O)n2nc(C)cc2C)ccc1F,/,0.25,0.13,-12,?,20
O=C1CCCc2c1[nH]c1ccccc21,0.5,/,0.04,4,-43,3
N#Cc1ccc(OCC(=O)N/N=C2/CC(c3ccccc3)Oc3ccccc32)cc1 (stereo not drawn),/,-0.39,0.05,-3,-17,53*
CCOC(=O)c1nc(NCc2ccccc2C)c2ccccc2n1,1.1,-1.6,-0.16,4,/,65*
CCCCNCCCOc1ccc(C)cc1Br,/,-0.64,/,20,/,90*
CCOc1cc(CNCCc2ccc(S(N)(=O)=O)cc2)ccc1OCc1ccc(Cl)cc1,-1.1,-0.59,?,8,/,101*
Cc1ccc(NC(=O)N2N=C(c3ccc(F)cc3)CC2c2ccc(F)cc2)cc1 (stereo not drawn),0.03,-2,0.13,77*,-8,15
Oc1nc(Nc2ccc(Cl)cc2Cl)sc1/C=C1\C=Nc2ccccc21,/,-0.53,-0.11,83*,/,-10
O=C(/C=C/c1cccs1)Nc1ccc(N2CCOCC2)c(S(=O)(=O)Nc2cc(Cl)ccc2Cl)c1,-0.16,-0.54,-0.91,7,17,11
Cc1ccccc1C(=O)NNC(=O)CSc1nnc(C)n1-c1ccccc1,/,0.78,/,1,-10,-4
